Rtt109 HAT inh – blocks Candida albicans Rtt109/Vps75 acetyltransferase activity; Q5AAJ8; purified Rtt109/Vps75, ThioGlo CoA-SH fluorescence, 4 h; inhibition, % at 34.9 µM; 330,000 compounds, 0.16% hits; AID 540336;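 active = inhibition of at least 50% in every replicate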
LANA-H2A inh – blocks KSHV LANA binding to histone H2A/H2B | cell-free LANA-H2A/H2B peptide, fluorescence polarization | inhibition, % (concentration not given with the values) | 320,000 compounds, 0.6% hits | AID 2629; in the data active = inhibition mostly above about 10%, no sharp cut-off; inactive = mostly below about 6.7%
Target sequence (Q9QR71 whole entry, looked up): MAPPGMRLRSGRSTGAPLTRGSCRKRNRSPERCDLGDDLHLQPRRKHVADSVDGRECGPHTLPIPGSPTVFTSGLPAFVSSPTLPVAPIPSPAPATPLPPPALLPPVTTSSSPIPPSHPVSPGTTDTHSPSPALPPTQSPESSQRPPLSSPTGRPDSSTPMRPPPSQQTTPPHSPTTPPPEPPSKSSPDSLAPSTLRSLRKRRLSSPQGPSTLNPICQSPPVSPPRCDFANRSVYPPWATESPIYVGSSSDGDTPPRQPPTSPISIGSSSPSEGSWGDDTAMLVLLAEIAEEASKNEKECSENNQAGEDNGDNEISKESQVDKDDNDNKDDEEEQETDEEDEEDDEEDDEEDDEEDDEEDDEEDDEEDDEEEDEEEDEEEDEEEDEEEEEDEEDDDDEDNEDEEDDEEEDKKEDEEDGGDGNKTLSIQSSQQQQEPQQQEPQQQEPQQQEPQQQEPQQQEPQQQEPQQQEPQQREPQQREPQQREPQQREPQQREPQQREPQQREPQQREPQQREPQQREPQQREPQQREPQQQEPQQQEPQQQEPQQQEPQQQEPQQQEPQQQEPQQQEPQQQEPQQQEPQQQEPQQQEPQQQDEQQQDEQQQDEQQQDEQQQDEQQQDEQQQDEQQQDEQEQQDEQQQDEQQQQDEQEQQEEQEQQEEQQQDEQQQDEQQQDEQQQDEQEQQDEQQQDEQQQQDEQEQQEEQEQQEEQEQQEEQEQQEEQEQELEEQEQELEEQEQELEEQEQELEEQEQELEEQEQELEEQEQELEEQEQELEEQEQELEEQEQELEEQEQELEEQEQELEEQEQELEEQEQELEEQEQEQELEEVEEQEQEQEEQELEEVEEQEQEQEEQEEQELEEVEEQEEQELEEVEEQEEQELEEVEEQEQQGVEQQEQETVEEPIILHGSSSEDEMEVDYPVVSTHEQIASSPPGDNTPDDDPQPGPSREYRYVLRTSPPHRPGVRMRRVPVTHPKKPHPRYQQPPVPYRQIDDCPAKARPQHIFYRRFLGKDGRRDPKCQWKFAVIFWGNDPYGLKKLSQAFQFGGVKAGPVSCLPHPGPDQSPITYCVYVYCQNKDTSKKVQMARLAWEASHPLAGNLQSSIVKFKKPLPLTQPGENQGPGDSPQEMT
ABHD5 PLIN5 PPI – ABHD5-PLIN5 protein interaction inhibition | Q00G26+Q8WTS1 | Split G. princeps luciferase complementation, luminescence, 4 h | inhibition, % at 4 µM | 360,000 compounds, 0.78% hits | AID 602281;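 active = inhibition above the mean inhibition across every tested compound plus 3 SD, cut at about 22% in these data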
PRMT1 FP inh – inhibitors of human PRMT1; Q99873; recombinant PRMT1, activity-based probe fluorescence polarization; inhibition, % at 2.79 µM; 370,000 compounds, 1.3% hits; AID 652257;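 active = inhibition above about 21% made by adding two undisclosed values, limit read from the data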
rCAG RNA binder – binds r(CAG) RNA repeats; inhibition, % at 3 µM; r(CAG) RNA repeat, TO-PRO-1 dye displacement fluorescence; 370,000 compounds, 1.3% hits;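 active = inhibition above the plate cutoff, the mean of all test compounds on that plate plus 3 SD, cut at about 35% in these data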;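 note: higher means more dye released from RNA so lower well fluorescence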
ALR inh – inhibitors of human sulfhydryl oxidase ALR. P55789. purified ALR, DTT oxidation, H2O2 HRP-luminol luminescence. inhibition, % (no concentration beside the values). 290,000 compounds, 3.8% hits;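 active = mean replicate inhibition above about 79%, with every replicate also reaching it, limit read from the data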
Large screens that a line does not name were inactive; ! = not confirmed by another sample. Rows were chosen to be rich in hits. Some 5.9% of all compounds tested hit in one or more screens of this group.

CC(OC(=O)c1ccc(NS(=O)(=O)c2ccc3[nH]c(=O)[nH]c3c2)cc1)C(N)=O (centres undefined)	none
C[C@@H]1CN([C@H](C)CO)S(=O)(=O)c2ccc(C3=CCCCC3)cc2O[C@H]1CN(C)C(=O)Cc1cccnc1	none (no result: Rtt109 HAT inh, LANA-H2A inh, ALR inh)
O=C(Nc1cccc(Cl)c1)O/N=C\c1ccncc1	none
O=C(Nc1ccccc1C(=O)O)c1cc(S(=O)(=O)N2CCCCCC2)ccc1Cl	rCAG RNA binder 58 (no result: ALR inh)
COC(=O)[C@]12C[C@H](CC(=O)N3CCCC3)C(=O)N(Cc3ccco3)C1=C[C@H](C(C)C)O[C@@H]2C1CC1	none (no result: Rtt109 HAT inh, LANA-H2A inh, ABHD5 PLIN5 PPI, ALR inh)
Oc1cccc(/C=N/NC(=S)Nc2cccnc2)c1O	LANA-H2A inh 197, ALR inh 90
Cc1ccc2[nH]c3c(c2c1)CN(C(=O)CN1CCN(C(=O)c2ccco2)CC1)CC3	PRMT1 FP inh 21 (no result: Rtt109 HAT inh, ABHD5 PLIN5 PPI)
Cn1cccc1/C=N/n1c(-c2ccc(Cl)cc2Cl)n[nH]c1=S	ALR inh 97.0
N#CC12COC3(CCCCC3C1(C#N)C#N)OC2=N (centres undefined)	PRMT1 FP inh 35
CCOC(=O)c1c(NC(=O)C2CC(Cl)=CCC2C(=O)O)sc2c1CCCCC2 (centres undefined)	ALR inh 98 (no result: PRMT1 FP inh, rCAG RNA binder)
O=C(CSc1nnc(-c2ccncc2)n1-c1ccc(Cl)cc1)c1ccc(Cl)c(Cl)c1	none (no result: Rtt109 HAT inh, LANA-H2A inh, ABHD5 PLIN5 PPI, ALR inh)
Cc1csc(NC(=O)c2ccc(COc3ccc(Cl)c(Cl)c3)o2)n1	none (no result: Rtt109 HAT inh, LANA-H2A inh, ABHD5 PLIN5 PPI, ALR inh)
COC(=O)[C@H](CC(C)C)N(Cc1cn(CC2CCCCC2)nn1)S(=O)(=O)c1ccc(F)cc1Br	none (no result: Rtt109 HAT inh, LANA-H2A inh, ABHD5 PLIN5 PPI, ALR inh)
CC(C)(C)[C@@H]1/C(=C/C2CC2)N2C(=O)C[C@@H](c3ccccc3)N=C2N1Cc1ccc2c(c1)OCO2	none (no result: Rtt109 HAT inh, LANA-H2A inh, ABHD5 PLIN5 PPI, rCAG RNA binder, ALR inh)
CCC(=O)NCC(c1ccco1)N1CCN(c2ccc(OC)cc2)CC1 (centres undefined)	ALR inh inconclusive
O=C(CNC(=O)c1ccccc1Br)N/N=C/c1ccc(O)cc1	ALR inh 99
CC(C)CNC(=O)OCc1cn(Cc2cccc(C(F)(F)F)c2)nn1	none (no result: Rtt109 HAT inh, LANA-H2A inh, ABHD5 PLIN5 PPI, ALR inh)
CN1C(=O)c2cc(NS(=O)(=O)c3cccc(F)c3)ccc2OC[C@@H]2O[C@H](CC(=O)O)CC[C@H]21	none (no result: Rtt109 HAT inh, LANA-H2A inh, ABHD5 PLIN5 PPI, ALR inh)
Cc1ccc(Nc2c(-c3ccc(N4CCOCC4)cc3)nc3ncccn23)cc1C	ALR inh 94
CCCNC(=O)C1(C)CCCN(Cc2ccc(-c3ccccn3)cc2)C1 (centres undefined)	none (no result: Rtt109 HAT inh, LANA-H2A inh, ALR inh)
Cc1nnc2sc(SCc3cccc(Cl)c3)nn2c1=O	ALR inh 100
CCSC1=NCCN1C(=O)c1c(-c2ccccc2Cl)noc1C	none
Cc1cccc(NC(=O)COC(=O)Cc2cccc(C(F)(F)F)c2)c1C	LANA-H2A inh active (no result: Rtt109 HAT inh)
O=C(Nc1ccccc1)Nc1nc2ncccn2c1-c1ccc(F)c(F)c1	none (no result: Rtt109 HAT inh, LANA-H2A inh, ABHD5 PLIN5 PPI, ALR inh)
CCOc1ccc(-n2ccnc(SCC(=O)NCc3cccc(OC)c3)c2=O)cc1	none (no result: LANA-H2A inh, ALR inh)
Cc1cc(SCc2ccccc2Cl)nc(=O)[nH]1	ALR inh 94
Nc1cc(C(=O)O)c(N)c2c1C(=O)c1ccccc1C2=O	ALR inh 99 (no result: PRMT1 FP inh, rCAG RNA binder)
Cc1ccc(C2(c3ccccc3)NC(=O)N(CC(=O)N(C)C3CCS(=O)(=O)C3)C2=O)cc1C (centres undefined)	LANA-H2A inh 16
Cn1c(N)c(-c2nc3cccnc3n2C)sc1=S	ALR inh 92
Cc1c(NC(=O)CN2CC(C)OC(C)C2)c(=O)n(-c2ccccc2)n1C (centres undefined)	none
COc1ccc(S(=O)(=O)Nc2ccc(S(=O)(=O)Nc3ccc(F)cc3)cc2)cc1C	rCAG RNA binder 47
COc1cc(/C=N\Nc2nc3ccccc3[nH]2)cc(OC)c1OC	ALR inh 98.8
O=C1NC(=Nc2ccc3ccccc3c2)S/C1=C/c1ccco1	rCAG RNA binder 44.1
C=CCn1c(N)cc(=O)nc1SCC(=O)Nc1ccccc1	none (no result: ALR inh)
COc1ccc(OC(F)(F)F)cc1CC1(C)C(=O)Nc2ccc(S(=O)(=O)NC3CCCCC3)cc21 (centres undefined)	none (no result: Rtt109 HAT inh, LANA-H2A inh, ALR inh)
CCN(CC)CC(=O)Nc1ccc(C)cc1C(=O)c1ccccc1	none
COc1cccc(CNc2nccs2)c1O	ALR inh 88
COc1ccccc1OCCC(=O)Nc1ccc2c(c1)OCO2	none (no result: ALR inh)
CN(CCc1ccccn1)C(=O)c1ccc2c(c1)ncn2C1CCCCC1	none (no result: Rtt109 HAT inh, LANA-H2A inh, ABHD5 PLIN5 PPI, ALR inh)
O=C(CN[C@@H](Cc1c[nH]c2ccccc12)C(=O)NCCc1c[nH]c2ccccc12)NC1CCCCC1	none (no result: Rtt109 HAT inh, LANA-H2A inh, ABHD5 PLIN5 PPI, rCAG RNA binder, ALR inh)
O=C(Nc1sc2c(c1-c1nc3ccccc3[nH]1)CCCC2)C1CCCC1	none
COCCCN1C(=O)[C@H](CC(=O)N2CCCC2)[C@]2(C(=O)OC)CCCCC=C12	none (no result: Rtt109 HAT inh, LANA-H2A inh, ABHD5 PLIN5 PPI, ALR inh)
COc1ccc(-c2c(-c3ccc(O)cc3O)n[nH]c2C)cc1OC	ALR inh 88 (no result: PRMT1 FP inh, rCAG RNA binder)
OC(CSc1ccc(F)cc1)CN1CCN(c2ccccc2)CC1 (centres undefined)	ALR inh 87
COc1ccc(-c2csc(N)n2)cc1	none (no result: ALR inh)
O=C(CCc1ccccc1)N1CCN(c2ccccc2F)CC1	none
COc1ccc(C(=O)CSc2nnc(-c3ccc(C(C)(C)C)cc3)n2C)cc1	none (no result: Rtt109 HAT inh, LANA-H2A inh, ABHD5 PLIN5 PPI, ALR inh)
S=C(NCc1cccs1)Nc1cc(Cl)cc(Cl)c1	LANA-H2A inh 21 (no result: ALR inh)
CCOC(=O)c1c(C)[nH]c(C(=O)C(C)OC(=O)c2ccc(NC(=O)CC#N)cc2)c1C (centres undefined)	ALR inh 99
Cc1ccc(-c2nc(CSCC(=O)N3CCN(C(=O)c4ccco4)CC3)c(C)o2)cc1	ALR inh 99.2
COc1ccc(C(=O)NC(=S)NNC(=O)c2cccnc2)cc1	ALR inh 99
C/C(=N\Nc1ccc(Cl)c(C(=O)O)c1)c1cccs1	none
COc1cc(/C=N/NC(=O)c2ccc(Cn3cc([N+](=O)[O-])cn3)o2)cc(Br)c1O	ALR inh 95.9
COc1ccc(-c2nc3c(=O)n(C)c(=O)[nH]c3n2CCc2ccccc2)cc1	LANA-H2A inh 20! (no result: PRMT1 FP inh, rCAG RNA binder)
Cc1ccc(Oc2ccc(S(=O)(=O)Nc3ccc(C(=O)O)cc3)cc2)cc1	ALR inh 98
O=C(/C=C/c1ccc(F)cc1)c1cc(Br)ccc1O	none
Cc1cc(=O)oc2cc(OC(C)C(=O)NCC3CCCO3)ccc12 (centres undefined)	LANA-H2A inh 20.7 (no result: ALR inh)
Cc1ccc(CN(C)C[C@H]2OCc3cnnn3CCCC(=O)N([C@H](C)CO)C[C@@H]2C)cc1	none (no result: Rtt109 HAT inh, LANA-H2A inh, ABHD5 PLIN5 PPI, ALR inh)
O=C(Cc1ccc(Br)cc1)N1CCN(c2ccccc2)CC1	ALR inh 98
COc1c(O)c(=O)n2c3ccccc3c3ccnc1c32	ALR inh 97.7
Cc1cc(C2=NNC(=NC3CC3)SC2)c(C)n1-c1ccccc1	none (no result: LANA-H2A inh, ALR inh)
COc1ccc(NC2CCCN(C(=O)c3ccccc3N3CCOCC3)C2)cc1OC (centres undefined)	ALR inh 98
O=C(Nc1ccccc1C(=O)N/N=C/c1ccccc1)c1ccco1	none
CN(C)c1ccc(Cn2c(=O)n(Cc3ccc(C(=O)NCC4COC4)cc3)c(=O)c3ccccc32)cc1	none (no result: Rtt109 HAT inh, LANA-H2A inh, ABHD5 PLIN5 PPI, ALR inh)
CSc1ncnc2c1ncn2CCCNCc1ccc(C)o1	none (no result: Rtt109 HAT inh, LANA-H2A inh, ALR inh)
Oc1ccc(-c2n[nH]c(C(F)(F)F)c2-c2ccccc2)c(O)c1	ALR inh 97
CC(C)=CC(=O)O[C@@H]1Cc2cc3ccc(=O)oc3cc2OC1(C)C	none
O=C1NC(=Nc2ccc(Cl)cc2)/C(=C/c2ccco2)S1	ALR inh 86.8
O=C(Cc1ccccc1)NN1C(=O)/C(=C/c2ccc(C(=O)O)cc2)SC1=S	none (no result: ALR inh)
COc1cc(OC)c(OC)cc1/C=N/Nc1nc2ccccc2[nH]1	none
O=C(NCC(c1cccnc1)N1CCN(c2ccccc2)CC1)C1CCCCC1 (centres undefined)	ALR inh 88
CC(C)CCNC(=O)C12CN(Cc3ccccc3)CC1C(c1ccc([N+](=O)[O-])cc1)=NO2 (centres undefined)	PRMT1 FP inh 22

Compound activity from PubChem.
